# From PubChem BioAssay
# Pf growth 48h: Primary qHTS for delayed death inhibitors of the malarial parasite plastid, 48 hour incubation; P. falciparum luciferase growth in erythrocytes, 48 h; Potency, µM (top dose mostly 28.7 µM), for the others: at the top dose activity change, negative = inhibition, hits mostly inhibitors; 5.9% of 310,000 active; also: potency is read from the fitted curve at half-maximal effect; % is scaled to controls: 0 for no effect and ±100 for the full control effect
#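 In quantitative HTS format, infected erythrocytes bearing luciferase-reporter parasites were treated for a single generation at 37 C. Luminescence after adding detection reagent served as the growth measure.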
# Pf growth 96h: Primary qHTS for delayed death inhibitors of the malarial parasite plastid, 96 hour incubation | P. falciparum luciferase reporter growth, 96 h | Potency, µM (highest dose often 28.7 µM), without a hit: at the top dose activity change, negative = inhibition, most hits filed as inhibitors | 6.9% of 320,000 active | AID 504834, 2011; also: potency is read from the fitted curve at half-maximal effect; % is scaled to controls: 0 for no effect and ±100 for the full control effect
#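 Cell-based qHTS: luciferase-tagged P. falciparum in erythrocytes (2% hematocrit, 0.05% parasitemia final) incubated with compounds for 96 hours, 37 C, 5% CO2; luciferase detection reagent then added and luminescence measured.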
# Shiga inhibitor: A qHTS for Small Molecule Inhibitors of Shiga Toxin; Vero cells, Shiga toxin protein synthesis inhibition reporter; inhibition, % at 38.7 µM; 9.2% of 290,000 active; in the data active = inhibition mostly above about 28%, no sharp cut-off; inactive = mostly below about 43%; also: 0% is about no effect
# AMA1 RON2 block: qHTS for Inhibitors of AMA1-RON; Towards Development of Antimalarial Drug Lead: Primary Screen; AlphaScreen AMA1-biotinylated RON2 peptide binding; Plasmodium falciparum AMA1 (3D7) - RON2 peptide interaction; 0.2% of 360,000 active; Potency, µM (series often up to 58.2 µM), inactives show at the highest dose activity change, negative = inhibition, hits mostly inhibitors;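 also: potency is read from the fitted curve at half-maximal effect; 0% = vehicle wells and -100% = peptide control; nearly all actives have a fitted effect of over 45% in size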
#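 AMA1 (3D7) with his tag at 25 nM final met compounds first, then biotinylated RON2 peptide at 25 nM; detection used donor plus acceptor beads, 10 µg/mL apiece, read by AlphaScreen after 30 min at room temperature.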
# HCV inh: qHTS Assay for Inhibitors of Hepatitis C Virus (HCV); 3.4% of 340,000 active; AID 651820, 2012; Huh7.5.1 HCVcc-Cre infection, luciferase reporter, 44 h; Potency, µM (series often up to 41.8 µM), for the others: at the highest dose activity change, negative = inhibition, hits mostly inhibitors; also: potency is read from the fitted curve at half-maximal effect; % is scaled to controls: 0 for no effect and ±100 for the full control effect
#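 Infectious HCV cell culture screen: compound-treated cells (1,000/well, pre-plated 4 h) are infected with HCVcc-Cre at roughly 0.5 moi and grown 44 h. Infection is quantified by luciferase signal after 15 min substrate incubation at room temperature.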
# CHX counter: Cycloheximide Counterscreen for Small Molecule Inhibitors of Shiga Toxin | cell reporter, cycloheximide protein synthesis inhibition counterscreen | max response, % | 12% of 300,000 active; in the data active = max response mostly above about 13%, no sharp cut-off; inactive = mostly below about 14%; also: read at 38.3 µM for the half of the compounds with a filed dose; 0% is about no effect
# * hit, by the source's call; i = inactive; ? = inconclusive; . = no result shown; [ ] = remark or other dose. An excerpt weighted towards active compounds, which were near 21% of everything screened. Unless noted, calls follow the shape of the dose curve; as a rule, active = well fitted curve in the direction sought with a large enough effect; inconclusive = small, poorly fitted or top-dose-only effect, or another doubt; inactive = no such curve, though single readings can be large; an effect the other way counts as inactive or inconclusive.
SMILES,Pf growth 48h,Pf growth 96h,Shiga inhibitor,AMA1 RON2 block,HCV inh,CHX counter
COc1cc(/C=C(/C#N)c2ccccc2F)ccc1OCc1ccccc1,12µM*,-4%,53*,14%,?,34*
COc1cc(NC(=O)c2ccc3c(c2)OCO3)c2ncccc2c1,116%,.,26,11%,?,9
O=c1c2c(-c3ccccc3)csc2nc2c3ccccc3c(NCCN3CCOCC3)nn12,3.3µM*,1.2µM*,-28,-13%,?,-8
O=C(Nc1ccc(Cl)cc1)N1CCC(c2nc(-c3ccccc3Cl)no2)CC1,1.9µM*,.,10,2%,7.1µM*,15
CCC[N+]12CCC(CC1)C(C(O)(c1ccccc1)c1ccccc1)C2 (centres undefined),?,5.2µM*,-11,-3%,-6%,-2
COC(=O)C1OCOC2C(C(=O)OC)OCOC12 (centres undefined),.,.,.,4%,8%,.
CCCOc1ccc([N+](=O)[O-])c(N)c1,-5%,29%,14,6%,-5%,5
Nc1ccc(C(=O)N2CCN(S(=O)(=O)c3ccc(Br)cc3)CC2)cc1[N+](=O)[O-],?,8.3µM*,.,-2%,-17%,.
COc1cc(NC(=O)CN2C(=O)NC(C)(c3ccccc3)C2=O)c(C)cc1[N+](=O)[O-] (centres undefined),?,12µM*,-11,0%,-13%,-5
COc1ccc(Cn2c(N)c(C(=O)NCc3ccco3)c3nc4ccccc4nc32)cc1OC,?,3.7µM*,-7,37%,7.1µM*,1
Cc1cc(=O)[nH]c(-n2nc(C)c(Oc3ccccc3O)c2C)n1,?,11%,-12,19%,-22%,2
CCc1ccc(CN(C)C(=O)c2ccc3c(c2)OCCO3)cc1,10%,-7%,28,7%,-11%,2
COc1ccc(C(=O)CC(=O)C(=O)Nc2cc(OC)c(OC)c(OC)c2)cc1,.,1%,10,88%,-4%,-1
O=C(Nc1cccc2nsnc12)c1ccc(F)cc1,36%,.,50*,30%,12%,30*
C=CCNC(=O)c1ccc(-c2nc3ccccc3nc2-c2ccccc2)cc1,.,.,.,-13%,?,.
CC(C)CCNC(=O)c1c(N)n(Cc2ccc3c(c2)OCO3)c2nc3ccccc3nc12,.,12µM*,-10,3%,2%,-2
CCc1ccccc1NC(=O)CNC(=O)c1cc(C2CC2)nn1-c1ccccc1,?,?,.,4%,-5%,.
Cc1cc(C(=O)N/N=C2\CC(=O)c3ccccc32)c(C)n1-c1ccccc1,-48%,?,65*,17%,-8%,35*
C=CCn1c(-c2cc(-c3ccc(C)cc3)nc3ccccc23)n[nH]c1=S,17µM*,?,13,22%,-3%,13
CCOC(=O)[C@]12CCCC=C1N(Cc1cccc3ccccc13)C(=O)[C@H](CC(=O)N1CCCCC1)C2,.,.,.,-18%,.,.
CCC(C(=O)NC1CCCC1)N(C(=O)Cn1nnc(-c2ccc(C)o2)n1)c1ccc(OC)cc1 (centres undefined),?,27%,-5,4%,-6%,-5
CC(O)(c1cccs1)C(C(=O)O)c1ccccc1 (centres undefined),.,.,.,-3%,37%,.
CC(=O)N1CCOc2ccc(S(=O)(=O)N3CCC(C(=O)NCc4ccc(Cl)cc4)CC3)cc21,.,.,.,4%,.,.
CC(C)NCC(O)COc1ccc(Br)cc1 (centres undefined),?,3%,25,16%,7%,-3
Cc1nn(C)c(C)c1CNC(=O)Nc1ccc(Cl)cc1,241%,-5%,145*,-14%,14%,73*
SMILES,Pf growth 48h,Pf growth 96h,Shiga inhibitor,AMA1 RON2 block,HCV inh,CHX counter
CC1(C)CC(Cc2ccc(C(F)(F)F)cn2)N(C(=O)OC(C)(C)C)C1 (centres undefined),.,.,.,4%,.,.
CN1CCC(CO)(Cc2ccccc2)CC1,35%,3.7µM*,-9,-11%,16%,-4
CC(C)c1ccc(NC(=O)COC(=O)c2cc(=O)[nH]c3ccccc23)cc1,46%,37%,.,12%,5%,.
CCN1/C(=C/C=C/C=C/c2sc3ccccc3[n+]2CC)Sc2ccccc21,3µM*,3.4µM*,-7,.,1%[8.37 µM],-1
O=C1C(=Cc2ccccc2[N+](=O)[O-])Cc2ccccc21,.,.,.,-7%,.,.
Cc1ccc(NC(=O)CN(C)C(=O)C(C)N2CCN(Cc3ccccc3C)CC2)cc1 (centres undefined),?,?,.,0%,?,.
CC1(CCC(=O)N2CCCC(N3CCN(c4cccc(C(F)(F)F)c4)CC3)C2)CC1 (centres undefined),0%,?,-9,8%,?,3
COc1cc(CN(C(=O)c2cc3ccccc3oc2=O)C2CCS(=O)(=O)C2)cc(OC)c1OC (centres undefined),11%,?,30,-9%,1%,28*
Cc1ccc(OC2CCN(C(=O)[C@H]3O[C@@H](n4ccc(N)nc4=O)[C@H](O)[C@@H]3O)CC2)cc1,.,.,.,-1%,.,.
CCN(CC(=O)Nc1c(F)cccc1F)C(=O)C1CCN(c2ncnc3sc(C)c(C)c23)CC1,10µM*,?,.,-6%,?,.
Oc1cc(Cc2ccccc2)cnc1CN1CCCCC1,0.93µM*,-25%,18,27%,-3%,7
CC(=O)O[C@@]12CO[C@@H]1C[C@H](O)[C@@]1(C)C(=O)[C@H](O)C3=C(C)[C@@H](OC(=O)C(O)[C@@H](NC(=O)OC(C)(C)C)c4ccccc4)C[C@@](O)([C@@H](OC(=O)c4ccccc4)[C@H]21)C3(C)C (some centres undefined),0.014µM*,0.014µM*,.,.,.,.
CCOC(=O)C1CCN(Cc2ccc(F)c(F)c2)CC1,.,28%,-17,-24%,16%,-3
O=C(CCNC(=O)C1CCN(S(=O)(=O)c2ccc(F)cc2)CC1)NCc1ccncc1,-12%,7%,-2,-9%,12%,-6
Cc1sc2nc(CN3CCCC3)nc(N3CCN(C(=O)c4ccco4)CC3)c2c1C,?,3.7µM*,27,-4%,?,-3
C=CCNC(=S)N/N=C/c1ccc(-c2cccc([N+](=O)[O-])c2)o1,?,53%,41*,78%,-19%,16*
CCOC(=O)c1c(NC(=O)OC)sc(C(=O)N(CC)CC)c1C,5.9µM*,?,-6,21%,?,-1
CC(=O)c1ccsc1-c1c(C)cc2oc(=O)cc(-c3ccccc3)c2c1C,.,.,i,-14%,?,2
CC(C)n1nc(C(=O)Nc2ccccc2N2CCOCC2)c2ccccc2c1=O,-15%,?,-9,12%,?,-3
Cc1ccc(F)c(S(=O)(=O)NC(=O)C2(C)CCN2C(=O)Cc2ccccc2)c1 (centres undefined),.,.,.,6%,.,.
Nc1ccc(C2(c3ccc(N)cc3)c3ccccc3-c3ccccc32)cc1,7%,34%,-5,-17%,8.9µM*,1
CCOC(=O)C1CCCN(C(=O)CCCn2nnnc2CN2CCC(C)CC2)C1 (centres undefined),6%,?,-8,11%,17%,-2
